Measurements reported in the supplement of paper PMC3545927.
This is one part of the list. How many sequences the whole screen found active is unknown.

Target: furin, P09958
Assay: furin cleavage Z-score vs untreated control; higher = more cleavage, active = 3.5 or more, inactive = 1 or less, 8 variable residues between constant flanks
Procedure, shortened: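 Furin cleavage was scored on 8-mer peptides joined to a cDNA oligonucleotide and bound to magnetic beads at the N-terminus. Digestion with purified furin (1:10 enzyme:substrate, 0.01 ml, 50 mM HEPES pH 7.5, CaCl2, NaCl) lasted 7.5, 15 or 30 min. Freed DNA was tagged with adapters by PCR, sequenced and counted; the cleavage Z-score is the lowess-adjusted log count versus furin-free reactions, scaled by median absolute deviation.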

Sequence of furin, P09958 (P09958 whole entry): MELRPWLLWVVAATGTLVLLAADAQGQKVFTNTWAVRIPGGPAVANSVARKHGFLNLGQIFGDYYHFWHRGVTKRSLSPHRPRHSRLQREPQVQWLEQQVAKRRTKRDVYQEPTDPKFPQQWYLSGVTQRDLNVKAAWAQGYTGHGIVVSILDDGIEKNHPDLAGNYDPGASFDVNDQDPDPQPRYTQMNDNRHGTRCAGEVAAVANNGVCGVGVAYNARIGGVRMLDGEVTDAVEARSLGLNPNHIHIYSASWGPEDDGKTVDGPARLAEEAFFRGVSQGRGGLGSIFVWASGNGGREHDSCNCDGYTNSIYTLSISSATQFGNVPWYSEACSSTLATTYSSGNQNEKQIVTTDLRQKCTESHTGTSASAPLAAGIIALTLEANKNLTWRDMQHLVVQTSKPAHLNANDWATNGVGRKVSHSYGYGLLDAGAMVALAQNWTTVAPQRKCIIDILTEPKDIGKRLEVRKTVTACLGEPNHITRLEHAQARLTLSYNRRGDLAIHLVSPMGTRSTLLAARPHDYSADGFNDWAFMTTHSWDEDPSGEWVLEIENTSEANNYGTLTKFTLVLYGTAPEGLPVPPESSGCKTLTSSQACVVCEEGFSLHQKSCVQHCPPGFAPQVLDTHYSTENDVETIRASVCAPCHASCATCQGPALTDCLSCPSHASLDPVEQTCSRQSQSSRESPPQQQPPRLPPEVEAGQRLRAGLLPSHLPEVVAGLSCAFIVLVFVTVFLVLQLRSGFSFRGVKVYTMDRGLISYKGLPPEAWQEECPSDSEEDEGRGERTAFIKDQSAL

Sequence	furin cleavage Z-score (7.5 min)	furin cleavage Z-score (15 min)	furin cleavage Z-score (30 min)
CAEGCGWAGWAGNASASA [HC205]	-0.871 (inactive)	1.45	-1.04 (inactive)
CATESDIRTEAGNASASA [HC1485]	-0.326 (inactive)	-0.524 (inactive)	-0.55 (inactive)
CAVVCCSMSRAGNASASA [HC2093]	0.591 (inactive)	1.03	0.426 (inactive)
CARWKRQNFHAGNASASA [FS-2471]	1.47	0.449 (inactive)	3.01
CARWKRTQSQAGNASASA [FS-2845]	-0.543 (inactive)	1.6	1.76
CARWGRYEGGAGNASASA [FS-2844]	-0.438 (inactive)	-2.78 (inactive)	-1.36 (inactive)
CARWKRTQRHAGNASASA [FS-2623]	8.7 (active)	11.5 (active)	8.86 (active)
CARWKRYRRWAGNASASA [FS-1077]	10.1 (active)	12.1 (active)	10.9 (active)
CARWKRYQRSAGNASASA [FS-142]	9.87 (active)	10.7 (active)	9.68 (active)
CALVVLATATAGNASASA [HC832]	1.79	1.59	0.476 (inactive)
CAREECSQHLAGNASASA [HC1673]	1.67	1.9	0.967 (inactive)
CAEERREKREAGNASASA [FS-905]	4.27 (active)	4.96 (active)	6.98 (active)
CAWARRHKREAGNASASA [FS-1502]	10.7 (active)	9.83 (active)	7.82 (active)
CANDIREKREAGNASASA [FS-179]	3.92 (active)	4.37 (active)	4.65 (active)
CANKARLKKIAGNASASA [FS-694]	-0.0765 (inactive)	-1.98 (inactive)	-2.55 (inactive)
CASTKCSAHLAGNASASA [HC2514]	-0.0801 (inactive)	1.2	0.075 (inactive)
CATCTTPCSGAGNASASA [HC1958]	-0.852 (inactive)	0.00782 (inactive)	-0.733 (inactive)
CARRGRFLNQAGNASASA [FS-3047]	-0.612 (inactive)	-0.298 (inactive)	1.14
CAYNNRPWRPAGNASASA [FS-392]	-1.33 (inactive)	-0.755 (inactive)	-0.205 (inactive)
CATVSRTGRQAGNASASA [FS-1660]	0.744 (inactive)	2.19	3.07
CAHNNRVGRQAGNASASA [FS-596]	3.21	3.29	4.86 (active)

Sequence	furin cleavage Z-score (7.5 min)	furin cleavage Z-score (15 min)	furin cleavage Z-score (30 min)
CAHQNIVDVQAGNASASA [HC507]	-1.69 (inactive)	-1.38 (inactive)	0.384 (inactive)
CACRFRFGRQAGNASASA [FS-405]	2.68	3.98 (active)	2.63
CATGDNTTTSAGNASASA [HC1341]	0.632 (inactive)	0.808 (inactive)	-0.0812 (inactive)
CAEVMCHRPSAGNASASA [HC2346]	-0.818 (inactive)	-0.184 (inactive)	0.158 (inactive)
CADCMEECSQAGNASASA [HC1820]	-0.19 (inactive)	0.0434 (inactive)	-0.219 (inactive)
CAARVAIKSLAGNASASA [HC1495]	-0.648 (inactive)	-1.12 (inactive)	-0.674 (inactive)
CACTRGVAKAAGNASASA [HC753]	-1.87 (inactive)	-0.584 (inactive)	-0.853 (inactive)
CATTPCVGSWAGNASASA [HC63]	1.12	0.786 (inactive)	1.12
CALVALGINAAGNASASA [HC864]	1.29	-0.504 (inactive)	-2.31 (inactive)
CAWVAAQLAAAGNASASA [HC1068]	0.334 (inactive)	0.0281 (inactive)	0.213 (inactive)
CAWGPISYANAGNASASA [HC395]	-0.888 (inactive)	0.0541 (inactive)	-0.197 (inactive)
CARSRRDREEAGNASASA [FS-3236]	4.34 (active)	4.09 (active)	4.68 (active)
CARWGRGFGLAGNASASA [FS-3129]	1.38	-3.28 (inactive)	1.13
CARDGRDGRKAGNASASA [FS-1999]	1.36	-0.614 (inactive)	-0.387 (inactive)
CARSRRNDEEAGNASASA [FS-2608]	0.562 (inactive)	2.36	0.814 (inactive)
CARSRRGVSEAGNASASA [FS-2461]	8.54 (active)	8.94 (active)	5.25 (active)
CARSRRDFGLAGNASASA [FS-2310]	2.52	5.69 (active)	4.78 (active)
CARSRKRVSEAGNASASA [FS-2460]	0.0687 (inactive)	0.727 (inactive)	0.464 (inactive)
CARIMRDSGLAGNASASA [FS-2150]	-1.41 (inactive)	0.545 (inactive)	0.804 (inactive)
CARSRKAKEEAGNASASA [FS-2186]	0.169 (inactive)	-0.905 (inactive)	-0.373 (inactive)
CARSRRDGRKAGNASASA [FS-3172]	6.47 (active)	7.48 (active)	6.61 (active)
